For 39 molecules, growth results are on record in PubChem BioAssay (NCI).

This is part of a sample that, as a whole, favours compounds with a hit. Of some 83,000 tested, about 20% had one in any assay.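 Method: cells in 96-well plates; compound added at one concentration; 48 h incubation; percent growth measured; values under 10 scored active.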 Unmarked numbers belong to inactive results. Active and inactive are the calls of the source.

This experiment deals with SF-268 CNS. Kind of experiment: NCI-60 one-dose screen, 48 h (100 = growth as untreated, 0 = no growth, -100 = all killed). The settings on record: 10 µM unless noted.
As for `CCOc1cc2ncc(C#N)c(Nc3ccc(F)c(Cl)c3)c2cc1NC(=O)/C=C/CN(C)C`, the growth was -19.9% (active).

On to `CCN(CC)CCNC(=O)c1c(C)[nH]c(/C=C2\C(=O)Nc3ccc(F)cc32)c1C`, for which the growth is 39.6%.

With `COc1ccc2c(CCC(c3ccccc3)c3ccccc3)c3[n+](cc2c1OC)CCc1cc2c(cc1-3)OCO2`, the growth is 19.8%.

On to `C[C@@H](Oc1cc(-n2cnc3ccc(CN4CCN(C)CC4)cc32)sc1C(N)=O)c1ccccc1C(F)(F)F`, for which the growth is 31.6%.

With `CC(C)=CCc1cc2c(cc1O)C1=C(C(=O)C3=C(NCCS3(=O)=O)C1=O)C(C=C(C)C)O2` (centres undefined), the growth is 0.726% (active).

With `CC(N)C(Cc1ccc(Cl)cc1)c1ccc(Cl)cc1` (centres undefined), the growth was 62.6%.

With `Clc1nc(Cl)c2ncn(CC#CCn3cnc4c(Cl)nc(Cl)nc43)c2n1`, the growth is -37.8% (active).

Regarding `O=C(Cc1ccc(-c2ccc(OCCN3CCOCC3)cc2)cn1)NCc1ccccc1`, the growth is 29.6%.

As for `Cc1nc(NC(=O)N2CCC[C@H]2C(N)=O)sc1-c1ccnc(C(C)(C)C(F)(F)F)c1`, the growth is 54.2%.

With `COc1ccc2c(CCCc3ccc(Cl)cc3Cl)c3[n+](cc2c1OC)CCc1cc2c(cc1-3)OCO2`, the growth is 12.9%.

For the molecule `Cc1c(Cn2c(C)nc3c(C(=O)O)cc(N4CCOCC4)cc32)cccc1C(F)(F)F`, the growth is 88.6%.

With `COc1cc2nccc(Oc3ccc(NC(=O)C4(C(=O)Nc5ccc(F)cc5)CC4)cc3)c2cc1OC`, the growth is 34%.

Consider `C=CCCCC(=O)CCC(=O)OCC1O[C@@H](O[C@@H]2C(O)[C@@H](OC(C)=O)C(C)O[C@H]2O[C@H](CC=C)CCCCC)C(O)[C@@H](OC(=O)/C(C)=C/C)[C@@H]1OC(=O)/C=C/c1ccccc1` (some centres undefined), for which the growth was 29.2%.

Turning to `O=c1[nH]ccc2c(S(=O)(=O)N3CCCNCC3)cccc12`, the growth is 54.3%.

Regarding `CC1(C=O)NC(=O)NC1=O` (centres undefined), the growth is 101%.

Turning to `Cc1ccc(NC(=O)c2ccc(CN3CC[C@H](N(C)C)C3)c(C(F)(F)F)c2)cc1Nc1nccc(-c2cncnc2)n1`, the growth was 17.1%.

For the molecule `O=C(Nc1cccc(Cl)c1)Nc1ncc(CCNc2ncnc3ccsc23)s1`, the growth was 39.4%.

In the case of `Cn1ccnc1C(=O)/C=C/c1ccc(CC(=O)Nc2ccc(Br)cc2)cc1`, the growth is 16.2%.

For the molecule `CNC(=O)c1nn(C)c2c1C(C)(C)Cc1cnc(Nc3ccc(N4CCN(C)CC4)cc3)nc1-2`, the growth was 7.96% (active).

With `COc1cccc2cc(-c3nc(C4CCC(C(=O)O)CC4)n4ncnc(N)c34)[nH]c12` (centres undefined), the growth is 16.2%.

Take `CNc1ncc2cc(-c3cc(NC(=O)NCCC(C)(C)C)c(F)cc3C)c(C)nc2n1`: the growth was 26.5%.

As for `Cc1cc(C(=O)Nc2cc(Oc3ccc4nc(NC(=O)C5CC5)cn4n3)ccc2C)n(C)n1`, the growth was 40.9%.

On to `O=C(Cc1ccc(/C=C/C(=O)c2ncc[nH]2)cc1)Nc1ccc(Br)cc1`, for which the growth was 22.2%.

For `CCc1ccc(C2=C(O)C(=O)C(c3ccc(CC)cc3)=C(O)C2=O)cc1`, the growth is 0.61% (active).

Regarding `CNC(=O)c1cccc2cc(Oc3ccnc4cc(OCC5(N)CC5)c(OC)cc34)ccc12`, the growth was 52.4%.

For `CCCCN1CCCC[C@@H]1C(=O)N[C@H](C(=O)N(C)[C@H](CCc1nc(C(=O)N[C@@H](Cc2ccccc2)C[C@H](C)C(=O)OC)cs1)C(C)C)C(C)C`, the growth was 84.3%.

Take `COc1cnc2c(c1)C(=O)c1c-2n(CCCN2CCC(N)CC2)c(=O)c2cc([N+](=O)[O-])ccc12`: the growth was 50%.

As for `C=CC(=O)Nc1cc2c(Nc3ccc(F)c(Cl)c3)ncnc2cc1OCCCN1CCOCC1`, the growth is -5.09% (active).

As to `NC(=O)c1c(OCc2c(F)cc(Br)cc2F)nsc1NC(=O)NCCCCN1CCCC1`, the growth was 11.7%.

For the molecule `CCc1nc2ccc(Cc3ccc(C(=O)NO)cc3)cc2c(=O)n1CCc1ccccc1`, the growth is -48.5% (active).

For the molecule `Cc1cc(N(CCNc2ccnc3cc(Cl)ccc23)Cc2ccc3c(c2)OCO3)nc(N2CCN(C)CC2)n1`, the growth was 29.3%.

On to `Cc1ccc2oc(=O)cc(-c3cc(-c4cc5ccccc5oc4=O)nc(N)c3C#N)c2c1`, for which the growth is 48.1%.

On to `Cc1[nH]c(/C=C2\C(=O)Nc3ccc(F)cc32)c(C)c1C(=O)NC[C@H](O)CN1CCOCC1`, for which the growth is 40.9%.

`O=C(Nc1cn[nH]c1-c1nc2ccc(CN3CCOCC3)cc2[nH]1)NC1CC1`: the growth was 23.8%.

Take `O=C1CSC(c2c(F)cccc2Cl)N1NC(=O)C(O)(c1ccccc1)c1ccccc1` (centres undefined): the growth was 112%.

For the molecule `O=C1C=CC2(NN=C(c3ccccc3)N2c2cccc(Cl)c2)C(Cl)=C1` (centres undefined), the growth is 74.9%.

In the case of `Cc1ccc(N=C2CSc3nnc(-c4csc5c4CCCC5)n3N2)cc1`, the growth was 40.8%.

As to `Cc1cc(-c2cc(OC(=O)c3ccccc3)ccc2Cl)cc2nnc(Nc3ccc(OCCN4CCCC4)cc3)nc12`, the growth was 92.8%.

As for `Cc1cc(O)cc(-c2c(-c3ccnc(-c4cccnc4)c3)cnn2C)c1`, the growth was 72.8%.
